Assay [1] is described as follows: qHTS assay to identify small molecule agonists of the constitutive androstane receptor (CAR) signaling pathway - cell viability counter screen (AID 1224836). Also: nearly all actives have a fitted effect of over 45% in size. Also: potency is read from the fitted curve at half-maximal effect. An outline of the steps:
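23 h treatment, 37 C, 5% CO2. Cell line: HepG2 stably expressing hCAR with a CYP2B6-2.2kb construct. Co-treatment: PK11195, 0.75 uM final. Read-out: CellTiter-Fluor fluorescence intensity.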
On the technique in general: In qHTS, concentration-response curves come from the screen itself.

The nature of assay [2]: qHTS assay to identify small molecule antagonists of the constitutive androstane receptor (CAR) signaling pathway - cell viability counter screen (AID 1224837). Also: nearly all actives have a fitted effect of over 45% in size. Also: potency is read from the fitted curve at half-maximal effect. An outline of the steps:
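Multiplexed cytotoxicity read-out for the CAR antagonist screen: double-stable HepG2-CYP2B6-hCAR cells co-treated with 50 nM CITCO (final) and compound over 15 concentrations, incubated 23 hr, then assessed by CellTiter-Fluor fluorescence.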

The target in assay [3] is Nuclear receptor subfamily 1 group I member 3 (Homo sapiens) (UniProt Q14994). The experiment in a line: qHTS assay to identify small molecule antagonists of the constitutive androstane receptor (CAR) signaling pathway (AID 1224838). Also: nearly all actives have a fitted effect of over 40% in size. Also: potency is read from the fitted curve at half-maximal effect. In a few lines:
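Compounds were titrated across 15 concentrations onto HepG2 cells double-stably expressing hCAR and a CYP2B6-2.2kb reporter, together with 50 nM CITCO (final). After 24 h at 37 C, luciferase activity was measured by luminescence.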

Assay [4] shares this target. The experiment in a line: qHTS assay to identify small molecule agonists of the constitutive androstane receptor (CAR) signaling pathway (AID 1224839). Also: nearly all actives have a fitted effect of over 15% in size. Also: potency is read from the fitted curve at half-maximal effect.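 As to activation: HepG2 cells stably carrying human CAR and a CYP2B6 luciferase reporter.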 In a few lines: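 Compounds tested at 15 concentrations on HepG2 cells stably harbouring hCAR and CYP2B6-2.2kb reporter constructs, co-treated with PK11195 (0.75 uM final), 24 h at 37 C; luminescent reporter signal quantified.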

A short description of assay [5]: qHTS assay to identify small molecule antagonists of the estrogen related receptor signaling pathway with the pleiotropic PPARgamma coactivator (PGC) from Tox21 10K library - cell viability counter screen (AID 1224840; active = well fitted cell-killing curve with a large enough effect in the repeat runs, not every such curve was filed as active; also: nearly all actives have a fitted effect of over 40% in size; also: potency is read from the fitted curve at half-maximal effect). In a few lines:
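Step one, plate 2,000 PGC/ERR cells per well; step two, incubate 6 h at 37 C/5% CO2; step three, pin-transfer compounds; step four, incubate 17.5 h; step five, add CellTiter-Fluor and read fluorescence after 30 min.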

A short description of assay [6]: qHTS assay to identify small molecule antagonists of the estrogen related receptor signaling pathway with the pleiotropic PPARgamma coactivator (PGC) from Tox21 10K library (AID 1224841; call rule not given here; also: actives are mostly falling curves and most rising ones were filed inactive; nearly all actives have a fitted effect of over 50% in size). An outline of the steps:
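Antagonism in this quantitative HTS is taken from loss of luciferase signal in PGC/ERR cells. Cells (2,000/well) are treated with compounds in DMSO after a 6 h settling period and read by One-Glo luminescence after 18 h.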

Assay [7] addresses Thyrotropin receptor (Homo sapiens) (UniProt P16473). The assay can be described thus: qHTS assay to identify small molecule agonists of the thyroid stimulating hormone receptor (TSHR) signaling pathway (AID 1224843; calls by dose curve; also: nearly all actives have a fitted effect of over 45% in size). In a few lines: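 TSHR-expressing HEK293 cells (800 per well) were exposed to compounds for 30 min at room temperature. cAMP was then detected by HTRF competition with cAMP-d2 and anti-cAMP cryptate, read after 1 h at room temperature. Fifteen concentrations, triplicate.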

The nature of assay [8]: qHTS assay to identify small molecule agonists of the hypoxia (HIF-1) signaling pathway (AID 1224846; active = well fitted activation curve with a large enough effect in the signal ratio in the repeat runs, not every such curve was filed as active; the % refers to the signal ratio). In a few lines: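 Steps: seed ME-180 HRE-bla cells (2,000/well, 0.5% dialyzed FBS); incubate 5 hrs at 37C; pin-transfer compounds or DMSO; incubate 17 hrs; add LiveBLAzer B/G substrate CCF4-AM; measure reporter activation by FRET.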
Assay [9] can be described thus: qHTS assay to identify small molecule antagonists of the estrogen related receptor (ERR) signaling pathway from Tox21 library (AID 1224848). Also: nearly all actives have a fitted effect of over 50% in size. Also: potency is read from the fitted curve at half-maximal effect. An outline of the steps:
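Cells: ERR line, 2,000/well; 6 h preincubation 37 C/5% CO2. Cpd in DMSO via pin tool; 18 h, 37 C. ONE-Glo, 30 min RT, luminescence.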

Assay [10] can be described thus: qHTS assay to identify small molecule agonists of the estrogen related receptor (ERR) signaling pathway from Tox21 library (AID 1224849; calls by dose curve; also: nearly all actives have a fitted effect of over 15% in size). The following applies: ERR reporter cell line, ONE-Glo luciferase, 18 h; at 92.4 µM (top of the series) unless noted. An outline of the steps:
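Agonist signal is luciferase luminescence from an ERR reporter cell line treated 18 h at 37 C with DMSO-dissolved compounds, read 30 min after ONE-Glo addition at room temperature.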

A short description of assay [11]: qHTS RealTime-Glo MT Cell Viability Assay in HepG2 cells - 24 hour (AID 1224867). Also: nearly all actives have a fitted effect of over 50% in size. Also: potency is read from the fitted curve at half-maximal effect. In a few lines:
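HepG2 suspension premixed with RealTime-Glo reagents is plated at 600 cells per well and left 5 h at 37 C/5% CO2. Compounds in DMSO then go in, and bioluminescence reflecting viable cell number is recorded over 40 h.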

Assay [12] can be described thus: A CellTox Green Cytotoxicity Assay to monitor cytotoxicity in HEK293 cells - 0 hour (AID 1224869). Also: nearly all actives have a fitted effect of over 50% in size. An outline of the steps:
(§1)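 Cytotoxicity was tracked continuously in HEK293 cells by a DNA-binding dye excluded from viable cells. Compounds were transferred in DMSO 5 h after seeding; fluorescence was recorded at intervals up to 40 h.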

Assay [13] is described as follows: qHTS RealTime-Glo MT Cell Viability Assay in HepG2 cells - 40 hour (AID 1224870). Also: nearly all actives have a fitted effect of over 50% in size. Also: potency is read from the fitted curve at half-maximal effect. In a few lines:
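HepG2 cells mixed with RealTime-Glo MT reagents (NanoLuc plus cell-permeant prosubstrate) were seeded at 600 cells/well, incubated 5 h at 37 C/5% CO2, then pinned with compounds in DMSO; nonlytic luminescence tracked viability during 40 h treatment.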

The nature of assay [14]: qHTS RealTime-Glo MT Cell Viability Assay in HEK293 cells - 16 hour (AID 1224872). Also: nearly all actives have a fitted effect of over 50% in size. Also: potency is read from the fitted curve at half-maximal effect. As to activity change, negative = cytotoxicity: top concentration of the series differs between compounds. An outline of the steps:
(§2)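 Reads taken at 0, 8, 16, 24, 32 and 40 h from the same wells. HEK293 cells (600/well) carried RealTime-Glo reagents from seeding, with compound added after a 5 h settle at 37 C.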

The nature of assay [15]: qHTS assay to identify small molecule agonists of the hypoxia (HIF-1) signaling pathway - cell viability counter screen (AID 1224844; calls by dose curve; also: nearly all actives have a fitted effect of over 50% in size). An outline of the steps:
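Tox21 10K compounds were added to HRE-bla ME-180 cells (0.5% dialyzed FBS) and incubated 17 hrs at 37C; ATP-based CellTiter-Glo luminescence then reported cell viability in the same wells.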

Assay [16] can be described thus: qHTS assay to identify small molecule agonists of H2AX (AID 1224845; active = well fitted activation curve with a large enough effect in the signal ratio in the repeat runs, not every such curve was filed as active; the % refers to the signal ratio). An outline of the steps: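 Wild-type CHO-K1 cells plated overnight, then exposed 3 hr at 37C to compounds at 15 concentrations (0.76% DMSO). Lysed, then HTRF anti-pH2AX(S139)-cryptate/anti-H2AX-d2 detection after 24 hr at room temperature; emissions 665 and 620 nm.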
Assay [17] in a line: qHTS assay to identify small molecule agonists of H2AX - cell viability counter screen (AID 1224847; calls by dose curve; also: nearly all actives have a fitted effect of over 30% in size; also: potency is read from the fitted curve at half-maximal effect; as to activity change, negative = cytotoxicity: top concentration of the series differs between compounds). In a few lines:
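Compounds tested at 15 concentrations were incubated 3 hr at 37C with wild-type CHO-K1 cells; cellular ATP-based luminescence (CellTiter-Glo) indicated viability.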

The nature of assay [18]: qHTS RealTime-Glo MT Cell Viability Assay in HEK293 cells - 32 hour (AID 1224868). Also: nearly all actives have a fitted effect of over 50% in size. Also: potency is read from the fitted curve at half-maximal effect. As to activity change, negative = cytotoxic: top concentration of the series differs between compounds. In a few lines: as §2
The nature of assay [19]: A CellTox Green Cytotoxicity Assay to monitor cytotoxicity in HEK293 cells - 40 hour (AID 1224871). Also: nearly all actives have a fitted effect of over 45% in size. Also: potency is read from the fitted curve at half-maximal effect. An outline of the steps:
as §1

A short description of assay [20]: qHTS assay to identify small molecule agonists of the estrogen related receptor signaling pathway with the pleiotropic PPARgamma coactivator (PGC) from Tox21 10K library (AID 1224842). Also: nearly all actives have a fitted effect of over 15% in size. Also: potency is read from the fitted curve at half-maximal effect. In a few lines:
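PGC/ERR reporter cells (NTP line) were seeded 2,000 per well, rested 6 h at 37 C/5% CO2, then pin-dosed with compounds in DMSO for 18 h at 37 C; luciferase read by One-Glo luminescence after 30 min at room temperature.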

Where “and” joins values, the source holds several entries; their conditions need not be identical. Identical values can stand only once. Inconclusive results are not listed. More than one record can exist for a structure, and the calls need not agree. Calls of active or inactive are those of the source. Unless noted, calls follow the shape of the dose curve; as a rule, active = well fitted curve in the direction sought with a large enough effect in the repeat runs; inconclusive = weak or mixed curves; inactive = no such curve, though single readings can be large; an effect the other way counts as inactive or inconclusive.
% is scaled to controls: 0 for no effect and ±100 for the full control effect.

Thyrotropin receptor (Homo sapiens), sequence (P16473 whole entry, looked up): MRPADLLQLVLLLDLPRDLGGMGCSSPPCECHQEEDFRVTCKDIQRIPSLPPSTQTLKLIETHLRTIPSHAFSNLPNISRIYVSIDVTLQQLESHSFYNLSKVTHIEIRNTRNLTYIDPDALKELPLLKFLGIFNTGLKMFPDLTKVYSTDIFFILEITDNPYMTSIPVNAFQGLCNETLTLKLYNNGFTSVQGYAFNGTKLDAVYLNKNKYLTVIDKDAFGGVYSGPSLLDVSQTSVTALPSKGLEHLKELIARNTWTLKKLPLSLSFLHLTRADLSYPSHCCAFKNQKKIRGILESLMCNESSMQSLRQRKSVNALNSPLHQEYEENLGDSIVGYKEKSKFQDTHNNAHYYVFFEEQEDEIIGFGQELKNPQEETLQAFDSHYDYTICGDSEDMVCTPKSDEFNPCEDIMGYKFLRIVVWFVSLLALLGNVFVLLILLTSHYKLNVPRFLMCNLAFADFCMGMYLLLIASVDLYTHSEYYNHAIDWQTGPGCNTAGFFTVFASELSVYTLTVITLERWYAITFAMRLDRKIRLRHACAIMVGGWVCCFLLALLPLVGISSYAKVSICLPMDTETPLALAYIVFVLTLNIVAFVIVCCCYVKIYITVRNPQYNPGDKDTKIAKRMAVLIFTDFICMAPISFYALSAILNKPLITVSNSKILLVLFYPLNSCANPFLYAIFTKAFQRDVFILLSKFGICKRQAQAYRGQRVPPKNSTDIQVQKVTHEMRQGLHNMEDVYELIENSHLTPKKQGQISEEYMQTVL
Nuclear receptor subfamily 1 group I member 3 (Homo sapiens), sequence (Q14994 whole entry, looked up): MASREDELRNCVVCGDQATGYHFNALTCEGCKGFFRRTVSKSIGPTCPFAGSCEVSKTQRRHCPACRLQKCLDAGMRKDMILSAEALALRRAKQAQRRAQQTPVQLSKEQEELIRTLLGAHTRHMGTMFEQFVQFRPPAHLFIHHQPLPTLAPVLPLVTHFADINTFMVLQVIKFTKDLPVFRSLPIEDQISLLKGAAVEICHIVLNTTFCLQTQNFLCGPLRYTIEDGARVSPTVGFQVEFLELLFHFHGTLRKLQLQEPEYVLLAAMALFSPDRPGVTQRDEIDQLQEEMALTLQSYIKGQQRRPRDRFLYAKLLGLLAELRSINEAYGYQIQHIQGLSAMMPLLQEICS

For the compound `C=CC(=O)OCCC#N`, the Potency entry in assay [1], in assay [2], in [3], in [4], in assay [5] and in assay [6] was “inactive” throughout. Moreover, the Potency entry in assay [7], in [9], in [11], in assay [12], in assay [13] and in [14] was “inactive” throughout. Besides, the outcome in assay [8] was inactive. In addition, the activity change, positive = activation in assay [10] is 47% (active).

With `CCCCCCCCC(C)=O`, the Potency entry in assay [1], in assay [2], in [3], in assay [4], in assay [5] and in assay [7] was “inactive” each time. Besides, the Potency result in [15], in assay [16], in assay [17], in assay [11], in [18] and in assay [12] was “inactive” each time. The Potency result in assay [19] and in assay [14] was “inactive” in each case. In [8], the call was inactive.

Turning to `c1ccc(Nc2cccc3ccccc23)cc1`, the Potency result in assay [1], in assay [2], in [3], in assay [5], in assay [6] and in assay [15] was “inactive” throughout. The Potency result in [9], in assay [11], in assay [18], in assay [12], in assay [13] and in assay [19] was “inactive” in each case. Besides, the Potency entry in assay [14] is “inactive”. Also, the Potency in assay [4] is 61.9 µM (active) and 61.1 µM (active); in assay [20], 15.6 µM (active) and inactive; in assay [17], 115 µM (active) and 113 µM (active). Also, the activity change, positive = activation in [10] is -11.6% (active).

For `CCC1CCCCC1`, the Potency result in assay [1], in assay [2], in [3], in assay [4], in [5] and in assay [20] was “inactive” each time. Further, the Potency result in [7], in [15], in assay [16], in assay [17], in [9] and in [11] was “inactive” throughout. Besides, the Potency entry in assay [18], in assay [13], in [19] and in [14] was “inactive” each time. Besides, the call in assay [8] was inactive. Besides, the activity change, positive = activation in assay [10] is 11.4% (inactive).

On to `CC(C)(C)c1cc(CCC(=O)NCCCCCCNC(=O)CCc2cc(C(C)(C)C)c(O)c(C(C)(C)C)c2)cc(C(C)(C)C)c1O`, for which the Potency result in assay [1], in [2], in [4], in assay [5], in assay [7] and in assay [15] was “inactive” each time. The Potency entry in assay [16], in assay [17] and in assay [12] was “inactive” in each case. Further, the Potency in assay [3] is 1.93 µM (active). Further, the result in assay [8] was inactive.

For the compound `Cc1cnccn1`, the Potency result in assay [1], in assay [2], in assay [3], in [4], in assay [5] and in assay [20] was “inactive” throughout. Further, the Potency result in [15], in [16], in assay [17], in assay [9], in [11] and in assay [18] was “inactive” each time. Also, the Potency entry in [19] and in assay [14] was “inactive” in each case. Besides, the result in assay [8] was inactive. Also, in [10], the activity change, positive = activation was -1.47% (inactive).

On to `CCCCCCCCCCCCN(CCO)CCO`, for which the Potency in [1] is 68.3 µM (active); in assay [2], 68.3 µM (active); in assay [3] it was 68.3 µM (active); in assay [5], 60.9 µM (active); in assay [17], 100 µM (active); in assay [9], 60.9 µM (active). The Potency in assay [11] was 48.8 µM (active); in assay [18], 43.5 µM (active); in [13], 38.7 µM (active); in assay [19] it was 54.7 µM (active); in assay [14], 48.8 µM (active). In addition, the Potency result in assay [4], in assay [20], in assay [7] and in assay [12] was “inactive” in each case. Further, the activity change, positive = activation in [10] was -79.7% (inactive).

Consider `CCCCCCCCCCCCCCCCCO`, for which the values for the viability change, negative = cytotoxic in assay [1] and in assay [5] were 0.185% [at 19 µM] (inactive) and -0.916% [at 19 µM] (inactive), respectively. The activity change, negative = cytotoxicity in [2] is 8.93% [at 19 µM] (inactive); in assay [15] it was 4.42% [at 15.8 µM] (inactive); in assay [17] it was -0.549% [at 31.6 µM] (inactive); in [11] it was 0.355% [at 15.8 µM] (inactive); in assay [14] it was -0.33% [at 15.8 µM] (inactive). For the same compound, the activity, negative = inhibition in [3] was 9.23% [at 19 µM] (inactive); in [6], 44.5% [at 19 µM] (inactive); in assay [9], -9.79% [at 19 µM] (inactive). The activation was 0.0374% [at 19 µM] (inactive) in [4] and 4.3% [at 19 µM] (inactive) in assay [20]. Also, the activation (H2AX phosphorylation) in [16] is -3.22% [at 31.6 µM] (inactive). The activity change, positive = activation in [10] was -4.89% [at 19 µM] (inactive). Further, the results for the activity change, negative = cytotoxic in assay [18] and in [13] were 6.41% [at 15.8 µM] (inactive) and -3.35% [at 15.8 µM] (inactive), respectively. The cytotoxicity increase in [19] is -18.9% [at 15.8 µM] (inactive).
